In PubChem BioAssay AID1159580 (chemical genetic matrix, 2015):
Values joined by “and” are separate entries in the source; they are usually repeats but may differ in a detail not shown here. Equal entries are not always repeated. About 2,000 (36%) of roughly 5,500 compounds were called active. Not shown: some 18% with an inconclusive outcome. Cut-off read from the data, not from the text of the source: active = normalized growth mostly below about 0.91 (no sharp cut-off); inconclusive = no clear call, values can overlap the other calls; inactive = mostly above about 0.92. Some of the results follow.

Assay: chemical genetic growth profiling, strain panel (AID 1159580);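 note: tested at 20 µM; growth read once vehicle control cultures reached saturation at 30 °C; 1 = growth at the plate median or of vehicle wells; lower values mean less growth of the strain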
Settings: growth OD

Measured: normalized growth

CCOC(=O)C1=C(C)NC(C)=C(C(=O)OC)C1c1cccc([N+](=O)[O-])c1 (stereo unspecified)
inactive: S. cerevisiae deletion strains, locus YJL187C, strain SWE1, stronger effect = lower value 1.01 | S. cerevisiae deletion strains, locus YJR043C, strain POL32, stronger effect = lower value 1.01 | S. cerevisiae deletion strains, locus YJR075W, strain HOC1, stronger effect = lower value 0.995 and 0.989 | S. cerevisiae deletion strains, locus YKL009W, strain mrt4, stronger effect = lower value 1.01 | S. cerevisiae deletion strains, locus YKL068W, stronger effect = lower value 0.996 | S. cerevisiae deletion strains, locus YKL085W, strain MDH1 (second series), stronger effect = lower value 0.997 | S. cerevisiae deletion strains, locus YKL085W, strain MDH1, stronger effect = lower value 0.997 | S. cerevisiae deletion strains, locus YKL160W, strain elf1, stronger effect = lower value 1.01 | S. cerevisiae deletion strains, locus YKL190W, strain CNB1, stronger effect = lower value 0.99 | S. cerevisiae deletion strains, locus YKR001C, strain vps1, stronger effect = lower value 1 | S. cerevisiae deletion strains, locus YKR026C, strain gcn3, stronger effect = lower value 0.999 | S. cerevisiae deletion strains, locus YKR091W, strain srl3, stronger effect = lower value 1 | S. cerevisiae deletion strains, locus YLL001W, strain dnm1, stronger effect = lower value 1.02 | S. cerevisiae deletion strains, locus YLL026W, stronger effect = lower value 1 | S. cerevisiae deletion strains, locus YLL041C, strain sdh2, stronger effect = lower value 1.02 | S. cerevisiae deletion strains, locus YLR027C, strain aat2, stronger effect = lower value 1.01 | S. cerevisiae deletion strains, locus YLR039C, strain RIC1, stronger effect = lower value 0.968 | S. cerevisiae deletion strains, locus YLR058C, strain SHM2, stronger effect = lower value 0.999 | S. cerevisiae deletion strains, locus YLR102C, strain apc9, stronger effect = lower value 1 | S. cerevisiae deletion strains, locus YLR221C, strain rsa3, stronger effect = lower value 1.01 | S. cerevisiae deletion strains, locus YLR258W, strain gsy2, stronger effect = lower value 1.01 | S. cerevisiae deletion strains, locus YLR262C, strain YPT6 (second series), stronger effect = lower value 0.959 | S. cerevisiae deletion strains, locus YLR262C, strain YPT6, stronger effect = lower value 0.946 | S. cerevisiae deletion strains, locus YLR268W, strain sec22, stronger effect = lower value 0.984 | S. cerevisiae deletion strains, locus YLR320W, strain mms22, stronger effect = lower value 1 | S. cerevisiae deletion strains, locus YLR330W, strain CHS5, stronger effect = lower value 1.01 | S. cerevisiae deletion strains, locus YLR342W, strain FKS1 (second series), stronger effect = lower value 1.01 | S. cerevisiae deletion strains, locus YLR342W, strain FKS1, stronger effect = lower value 1.01 | S. cerevisiae deletion strains, locus YLR357W, strain rsc2, stronger effect = lower value 1.02 | S. cerevisiae deletion strains, locus YLR370C, strain arc18, stronger effect = lower value 1.01 | S. cerevisiae deletion strains, locus YLR371W, strain rom2, stronger effect = lower value 1.01 | S. cerevisiae deletion strains, locus YLR384C, strain iki3, stronger effect = lower value 0.998 | S. cerevisiae deletion strains, locus YLR418C, strain cdc73, stronger effect = lower value 0.967 | S. cerevisiae deletion strains, locus YML016C, strain PPZ1, stronger effect = lower value 1 | S. cerevisiae deletion strains, locus YML032C, strain rad52, stronger effect = lower value 1.02 | S. cerevisiae deletion strains, locus YML120C, strain ndi1, stronger effect = lower value 1.01 | S. cerevisiae deletion strains, locus YML124C, strain tub3, stronger effect = lower value 1 | S. cerevisiae deletion strains, locus YMR058W, strain fet3, stronger effect = lower value 1.02 | S. cerevisiae deletion strains, locus YMR078C, strain ctf18, stronger effect = lower value 0.999 | S. cerevisiae deletion strains, locus YMR125W, strain sto1, stronger effect = lower value 1.01 | S. cerevisiae deletion strains, locus YMR129W, stronger effect = lower value 0.999 | S. cerevisiae deletion strains, locus YMR205C, strain PFK2, stronger effect = lower value 0.991 | S. cerevisiae deletion strains, locus YMR223W, strain ubp8, stronger effect = lower value 1.01 | S. cerevisiae deletion strains, locus YMR231W, strain pep5, stronger effect = lower value 1.01 | S. cerevisiae deletion strains, locus YMR263W, strain SAP30, stronger effect = lower value 1.01 and 0.981 | S. cerevisiae deletion strains, locus YMR307W, strain GAS1, stronger effect = lower value 0.931 | S. cerevisiae deletion strains, locus YNL067W, strain RPL9B, stronger effect = lower value 0.996 | S. cerevisiae deletion strains, locus YNL071W, strain lat1, stronger effect = lower value 1.01 | S. cerevisiae deletion strains, locus YNL128W, strain TEP1, stronger effect = lower value 0.994 and 1.01 | S. cerevisiae deletion strains, locus YNL153C, strain GIM3, stronger effect = lower value 0.999 and 0.961 | S. cerevisiae deletion strains, locus YNL209W, strain ssb2, stronger effect = lower value 1.01 | S. cerevisiae deletion strains, locus YNL224C, strain SQS1, stronger effect = lower value 0.979 | S. cerevisiae deletion strains, locus YNL233W, strain BNI4, stronger effect = lower value 0.995 | S. cerevisiae deletion strains, locus YNL248C, strain rpa49, stronger effect = lower value 1.01 | S. cerevisiae deletion strains, locus YNL250W, strain rad50, stronger effect = lower value 1.01 | S. cerevisiae deletion strains, locus YNL271C, strain bni1, stronger effect = lower value 1.01 | S. cerevisiae deletion strains, locus YNL298W, strain CLA4, stronger effect = lower value 1.02 | S. cerevisiae deletion strains, locus YNL307C, strain MCK1, stronger effect = lower value 1.01 | S. cerevisiae deletion strains, locus YNL322C, strain KRE1 (second series), stronger effect = lower value 1.01 | S. cerevisiae deletion strains, locus YNL322C, strain KRE1, stronger effect = lower value 1 and 0.995 | S. cerevisiae deletion strains, locus YNR049C, strain mso1, stronger effect = lower value 1.01 | S. cerevisiae deletion strains, locus YNR052C, strain pop2, stronger effect = lower value 1.01 | S. cerevisiae deletion strains, locus YOL006C, strain TOP1, stronger effect = lower value 1.01 | S. cerevisiae deletion strains, locus YOL012C, strain htz1 0.79 | S. cerevisiae deletion strains, locus YOL147C, strain pex11, stronger effect = lower value 1.01 | S. cerevisiae deletion strains, locus YOR001W, strain rrp6, stronger effect = lower value 1.03 | S. cerevisiae deletion strains, locus YOR061W, strain CKA2, stronger effect = lower value 0.988 | S. cerevisiae deletion strains, locus YOR069W, strain VPS5, stronger effect = lower value 0.997 | S. cerevisiae deletion strains, locus YOR070C, strain gyp1, stronger effect = lower value 1.01 | S. cerevisiae deletion strains, locus YOR080W, strain dia2, stronger effect = lower value 1.01 | S. cerevisiae deletion strains, locus YOR083W, strain WHI5, stronger effect = lower value 1 | S. cerevisiae deletion strains, locus YOR106W, strain vam3, stronger effect = lower value 1.01 | S. cerevisiae deletion strains, locus YOR136W, strain idh2, stronger effect = lower value 1.02 | S. cerevisiae deletion strains, locus YOR144C, strain elg1, stronger effect = lower value 1 | S. cerevisiae deletion strains, locus YOR184W, strain ser1, stronger effect = lower value 1.01 | S. cerevisiae deletion strains, locus YOR265W, strain rbl2, stronger effect = lower value 1 | S. cerevisiae deletion strains, locus YOR270C, strain vph1, stronger effect = lower value 1.03 | S. cerevisiae deletion strains, locus YOR290C, strain snf2, stronger effect = lower value 1.01 | S. cerevisiae deletion strains, locus YOR316C, strain cot1, stronger effect = lower value 1 | S. cerevisiae deletion strains, locus YPL051W, strain arl3, stronger effect = lower value 1 | S. cerevisiae deletion strains, locus YPL055C, strain LGE1, stronger effect = lower value 0.95 and 1 | S. cerevisiae deletion strains, locus YPL078C, strain atp4, stronger effect = lower value 1.03 | S. cerevisiae deletion strains, locus YPL106C, strain sse1, stronger effect = lower value 1.04 | S. cerevisiae deletion strains, locus YPL240C, strain hsp82, stronger effect = lower value 1.01 | S. cerevisiae deletion strains, locus YPL241C, strain CIN2, stronger effect = lower value 0.977 | S. cerevisiae deletion strains, locus YPR119W, strain clb2, stronger effect = lower value 1 | S. cerevisiae deletion strains, locus YPR141C, strain kar3, stronger effect = lower value 1 | S. cerevisiae deletion strains, locus YPR163C, strain tif3, stronger effect = lower value 1.01 | S. cerevisiae deletion strains, locus YPR167C, strain met16, stronger effect = lower value 0.998 | S. cerevisiae deletion strains, strain wtn01, stronger effect = lower value 0.987 | S. cerevisiae strains, strain wild type, stronger effect = lower value 0.982
